The source of these data is PubChem BioAssay (Tox21).

Test [1] can be described thus: qHTS assay to identify small molecule agonists of H2AX (AID 1224845; active = well fitted activation curve with a large enough effect in the signal ratio in the repeat runs, not every such curve was filed as active; the % refers to the signal ratio). The procedure, abridged: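 Phospho-H2AX Ser139 measured by HTRF (ex 320 nm; em 665 and 620 nm) after 24 hr antibody incubation. Compounds, 15 concentrations, 0.76% DMSO, were applied to CHO-K1 cells for 3hr at 37C before lysis.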
Test [2] in a line: qHTS assay to identify small molecule agonists of the hypoxia (HIF-1) signaling pathway (AID 1224846; active = well fitted activation curve with a large enough effect in the signal ratio in the repeat runs, not every such curve was filed as active; the % refers to the signal ratio). An outline of the steps: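 HRE-bla ME-180 beta-lactamase reporter cells in medium with 0.5% dialyzed FBS, pre-incubated 5 h then exposed to compounds 17 h at 37C, 5% CO2; reporter induction read with CCF4-AM FRET substrate.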
(qHTS replaces the single test concentration by a dilution series.)

The nature of test [3]: qHTS assay to identify small molecule agonists of H2AX - cell viability counter screen (AID 1224847; calls by dose curve; also: nearly all actives have a fitted effect of over 30% in size; also: potency is read from the fitted curve at half-maximal effect). An outline of the steps:
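Cells plated first: CHO-K1, 1000 per well in 10% FBS medium, incubated overnight at 37C. Then 15-point compound titration added (final DMSO 0.76%) for 3 hr. Finally CellTiter-Glo added and luminescence read.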

Test [4] in a line: qHTS assay to identify small molecule agonists of the estrogen related receptor (ERR) signaling pathway from Tox21 library (AID 1224849; calls by dose curve; also: nearly all actives have a fitted effect of over 15% in size). The settings on record: ERR reporter cell line, ONE-Glo luciferase, 18 h; at 92.4 µM (top of the series) unless noted. An outline of the steps:
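ERR reporter cells (NTP line) pre-incubated 6 hours at 37 C, then exposed to compounds for 18 hours at 37 C. ONE-Glo luciferase luminescence was read after 30 minutes at room temperature.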

Test [5] is described as follows: qHTS RealTime-Glo MT Cell Viability Assay in HepG2 cells - 24 hour (AID 1224867). Also: nearly all actives have a fitted effect of over 50% in size. Also: potency is read from the fitted curve at half-maximal effect. The procedure, abridged: (§1)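 Viability was tracked continuously by NanoLuc luminescence from prosubstrate reduced by living HepG2 cells, at successive time points over 40 h of compound exposure. Cells with reagent were preincubated 5 h at 37 °C before compound addition.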
A short description of test [6]: qHTS RealTime-Glo MT Cell Viability Assay in HEK293 cells - 32 hour (AID 1224868). Also: nearly all actives have a fitted effect of over 50% in size. Also: potency is read from the fitted curve at half-maximal effect. The procedure, abridged:
(§2)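 Viability tracked continuously by luminescence as live cells reduce a prosubstrate for NanoLuc; HEK293 cells preincubated 5 h, compound-treated at 37 C, and read at 0, 8, 16, 24, 32 and 40 h.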

Test [7] is described as follows: A CellTox Green Cytotoxicity Assay to monitor cytotoxicity in HEK293 cells - 0 hour (AID 1224869). Also: nearly all actives have a fitted effect of over 50% in size. The procedure, abridged: (§3)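 HEK293 cells, 600/well, were preincubated 5 hours and then exposed to compounds at 37 C for up to 40 hours. A cell-impermeant cyanine dye staining dead-cell DNA was read by fluorescence at 0, 8, 16, 24, 32 and 40 h time points.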
Test [8] can be described thus: qHTS RealTime-Glo MT Cell Viability Assay in HepG2 cells - 40 hour (AID 1224870). Also: nearly all actives have a fitted effect of over 50% in size. The procedure, abridged: (§4)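 Real-time viability: cells seeded at 600 per well together with NanoLuc and cell-permeant prosubstrate, compounds added after 5 h incubation. Luminescence tracked at 0, 8, 16, 24, 32 and 40 h of exposure.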
A short description of test [9]: A CellTox Green Cytotoxicity Assay to monitor cytotoxicity in HEK293 cells - 40 hour (AID 1224871). Also: nearly all actives have a fitted effect of over 45% in size. Also: potency is read from the fitted curve at half-maximal effect. The procedure, abridged:
as §3

The nature of test [10]: qHTS RealTime-Glo MT Cell Viability Assay in HEK293 cells - 16 hour (AID 1224872). Also: nearly all actives have a fitted effect of over 50% in size. Also: potency is read from the fitted curve at half-maximal effect. The procedure, abridged:
as §2

The nature of test [11]: qHTS RealTime-Glo MT Cell Viability Assay in HepG2 cells - 8 hour (AID 1224873). Also: nearly all actives have a fitted effect of over 55% in size. Also: potency is read from the fitted curve at half-maximal effect. An outline of the steps:
as §4

The nature of test [12]: qHTS RealTime-Glo MT Cell Viability Assay in HEK293 cells - 40 hour (AID 1224874). Also: nearly all actives have a fitted effect of over 50% in size. Also: potency is read from the fitted curve at half-maximal effect. To be noted: RealTime-Glo luminescence; max response: hits give low values. An outline of the steps: (§5)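 600 cells/well were plated with the nonlytic NanoLuc/prosubstrate reagent, pre-incubated 5 h, then given 23 nL of compound in DMSO. Incubation at 37 C for 40 h, with luminescence from viable-cell-reduced substrate read repeatedly from 0 h.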

Test [13] can be described thus: A CellTox Green Cytotoxicity Assay to monitor cytotoxicity in HEK293 cells - 24 hour (AID 1224875). Also: nearly all actives have a fitted effect of over 45% in size. Also: potency is read from the fitted curve at half-maximal effect. An outline of the steps:
as §3

Test [14] is described as follows: A CellTox Green Cytotoxicity Assay to monitor cytotoxicity in HepG2 cells - 16 hour (AID 1224876). Also: nearly all actives have a fitted effect of over 45% in size. Also: potency is read from the fitted curve at half-maximal effect. The procedure, abridged:
(§6)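 HepG2 cells, 600/well, preincubated 5 h with CellTox Green dye, then exposed to Tox21 compounds in DMSO at 37 C for up to 40 h. Dead-cell DNA fluorescence read at the indicated time point.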

The nature of test [15]: qHTS RealTime-Glo MT Cell Viability Assay in HepG2 cells - 32 hour (AID 1224877). Also: nearly all actives have a fitted effect of over 55% in size. An outline of the steps:
as §1

Test [16] is described as follows: A CellTox Green Cytotoxicity Assay to monitor cytotoxicity in HepG2 cells - 40 hour (AID 1224879). Also: nearly all actives have a fitted effect of over 40% in size. Also: potency is read from the fitted curve at half-maximal effect. The procedure, abridged: as §6
Test [17] can be described thus: A CellTox Green Cytotoxicity Assay to monitor cytotoxicity in HepG2 cells - 24 hour (AID 1224878). Also: nearly all actives have a fitted effect of over 45% in size. Also: potency is read from the fitted curve at half-maximal effect. An outline of the steps: as §6
Test [18] in a line: qHTS RealTime-Glo MT Cell Viability Assay in HEK293 cells - 0 hour (AID 1224880). An outline of the steps:
as §5

Test [19] in a line: qHTS assay to identify small molecule agonists of the hypoxia (HIF-1) signaling pathway - cell viability counter screen (AID 1224844; calls by dose curve; also: nearly all actives have a fitted effect of over 50% in size; also: potency is read from the fitted curve at half-maximal effect). An outline of the steps:
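HRE-bla ME-180 cells, 2,000/well in 0.5% dialyzed FBS medium, treated 17 h at 37C with compounds. Viability read in the same wells as the bla reporter, by CellTiter-Glo luminescence after 30 min at room temperature.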

Test [20] in a line: qHTS assay to identify small molecule antagonists of the estrogen related receptor (ERR) signaling pathway from Tox21 library (AID 1224848). Also: nearly all actives have a fitted effect of over 50% in size. Also: potency is read from the fitted curve at half-maximal effect. An outline of the steps: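 Reading was by luminescence 30 min after ONE-Glo addition. Before that, ERR cells at 2,000 per well had rested 6 h at 37 C/5% CO2 and then received pin-tooled compounds in DMSO for 18 h at 37 C.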

Values joined by “and” are separate entries in the source; they are usually repeats but may differ in a detail not shown here. Identical values can stand only once. Unmarked numbers belong to inactive results. Records with an inconclusive call do not appear. Active and inactive are the calls of the source. Unless noted, calls follow the shape of the dose curve; as a rule, active = well fitted curve in the direction sought with a large enough effect in the repeat runs; inconclusive = weak or mixed curves; inactive = no such curve, though single readings can be large; an effect the other way counts as inactive or inconclusive.
% is scaled to controls: 0 for no effect and ±100 for the full control effect.

For the compound `Cc1cnc2c(C(=O)O)c(Cl)ccc2c1`, the Potency entry in test [1], in test [2], in test [3], in test [5], in test [6] and in test [7] was “inactive” throughout. Besides, the Potency entry in [8], in test [9], in [10], in test [11], in test [13] and in test [14] was “inactive” throughout. For the same compound, the Potency entry in [15] and in [16] was “inactive” in each case. Further, the activity change, positive = activation in [4] was -0.863%. In addition, the max response in [12] is 3.08%.

In the case of `BrCCCBr`, the Potency entry in test [1], in test [2], in test [3], in test [5], in [6] and in test [7] was “inactive” each time. The Potency entry in test [8], in test [9], in test [10], in test [11], in test [13] and in test [14] was “inactive” each time. Besides, the Potency result in [15], in test [17], in test [16] and in test [18] was “inactive” each time. Besides, in test [12], the max response is 6.85%.

Regarding `c1ccc2nc(N3CCNCC3)ccc2c1`, the Potency result in test [19], in test [3], in [6], in test [7], in test [8] and in test [9] was “inactive” each time. In addition, the Potency entry in [10], in test [11], in test [14], in test [15], in test [17] and in test [18] was “inactive” throughout. In addition, the max response in test [12] was -17.1%.

On to `CSC(C)(C)/C=N/O`, for which the Potency result in [1], in [2], in test [3], in test [5], in test [6] and in test [7] was “inactive” in each case. In addition, the Potency result in [8], in [9], in [10], in test [11], in test [13] and in [14] was “inactive” throughout. The Potency result in [15], in [17], in [16] and in test [18] was “inactive” in each case. For the same compound, the max response in test [12] is 2.63%.

Turning to `CC1(C)[C@H](/C=C2\CCSC2=O)[C@@H]1C(=O)OCc1coc(Cc2ccccc2)c1`, the Potency result in test [19], in [5], in test [7], in test [8], in test [9] and in test [14] was “inactive” in each case. Further, the Potency result in [15], in [17] and in test [16] was “inactive” throughout.

Consider `Oc1cc(Cl)cc(Cl)c1`, for which the Potency entry in [1], in [2], in [7], in [8], in test [11] and in test [14] was “inactive” in each case. Moreover, the Potency result in test [15], in test [17], in [16] and in test [18] was “inactive” each time. The Potency in test [3] is 90.7 µM (active); in test [20], 61.8 µM (active). Besides, the activity change, positive = activation in test [4] was -48.8%.

Consider `O=S1OCC2C(CO1)C1(Cl)C(Cl)=C(Cl)C2(Cl)C1(Cl)Cl` (configuration not stated), for which the Potency in test [19] is 48.9 µM (active); in [3], 101 µM (active) and 89.7 µM (active); in [5], 54.9 µM (active); in test [6], 21.9 µM (active) and 38.9 µM (active); in test [9], 49 µM (active) and 54.9 µM (active); in test [10] it was 19.5 µM (active) and 38.9 µM (active). In addition, the Potency in [11] is 48.9 µM (active); in [12] it was 21.9 µM (active) and 38.9 µM (active); in test [13], 55 µM (active) and 54.9 µM (active); in test [14], 48.9 µM (active); in test [16] it was 54.9 µM (active). In addition, the Potency entry in test [7], in test [8] and in [18] was “inactive” each time.

`Cc1cccc(Cc2cnc[nH]2)c1C`: the Potency entry in [19], in test [3], in [5], in [6], in [7] and in [8] was “inactive” in each case. The Potency entry in test [9], in [10], in [11], in test [13], in test [15] and in test [18] was “inactive” in each case. For the same compound, in test [12], the max response was -0.68%.

Take `C#CCO`: the Potency result in [1], in test [2], in [3], in test [5], in [6] and in [7] was “inactive” each time. Also, the Potency entry in test [8], in test [9], in test [10], in [11], in [13] and in test [14] was “inactive” in each case. Also, the Potency result in test [15], in test [17], in [16] and in test [18] was “inactive” in each case. Further, in test [12], the max response was 3.5%.

Consider `CCCCc1ccccc1`, for which the Potency entry in test [19], in test [3], in [5], in [6], in test [7] and in test [8] was “inactive” throughout. The Potency entry in test [9], in [10], in test [11], in [13], in test [14] and in test [15] was “inactive” each time. In addition, the Potency entry in test [17] and in test [16] was “inactive” in each case. The max response in [12] was -16%.

As to `COc1cnc(OC)n2nc(NS(=O)(=O)c3c(OCC(F)F)cccc3C(F)(F)F)nc12`, the Potency result in test [1], in test [2], in [3], in [6], in test [7] and in test [8] was “inactive” in each case. The Potency entry in test [9], in test [10], in test [11], in test [14], in test [15] and in [17] was “inactive” in each case. Besides, the Potency entry in test [16] and in test [18] was “inactive” in each case. Besides, in [4], the activity change, positive = activation was 0.129%. Moreover, in [12], the max response is 16.5%.

Turning to `O=[N+]([O-])c1ccccc1-c1ccccc1`, the Potency entry in [1], in test [2], in [3], in [20], in [5] and in [6] was “inactive” throughout. Further, the Potency result in [7], in test [8], in test [9], in test [10], in [11] and in test [13] was “inactive” each time. Further, the Potency entry in test [14], in test [15], in test [17], in test [16] and in test [18] was “inactive” throughout. In addition, in test [4], the activity change, positive = activation is -1.13%. Further, in [12], the max response was 4.62%.

On to `Oc1ccc([C@H]2CNCc3c2ccc(O)c3O)cc1O`, for which the Potency result in [19], in test [3], in test [6], in [7], in [8] and in test [15] was “inactive” each time. The Potency entry in [18] was “inactive”. Further, the activity change, positive = activation in test [4] is -4.81% [at 42.5 µM]. The max response in test [12] was -21.9%. Further, the Potency in test [13] is 26.8 µM (active); in test [14], 23.9 µM (active); in test [17], 26.8 µM (active); in test [16], 26.8 µM (active).
